Source: PubChem BioAssay (National Center for Advancing Translational Sciences (NCATS))
Most compounds without a hit are left out; they make up all but 3.4% or so of the library.
RE007 growth inh: qHTS Assay for Inhibitors of the HIV-1 protein Vpr | S. pombe RE007 Vpr strain, BacTiter-Glo ATP luminescence, 24 h | Potency, µM (titrated, usually from 92.2 µM), for inactives: at the top dose activity change, negative = less growth, most hits filed as inhibitors | 360,000 compounds, 0.21% hits | AID 651644, 2012; active means well fitted falling curve with a large enough effect; inconclusive means small, poorly fitted or top-dose-only effect; inactive means no such curve, though single readings can be large or run the other way; further: nearly all actives have a fitted effect of over 50% in size
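Fission yeast RE007 carrying one integrated HIV-1 vpr copy, seeded at OD 0.01 in PMG+AL medium with 23 nL pinned compound. Grown 24 h at 30 degrees; viability read by BacTiter-Glo luminescence after 5 min.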
AmpC inh no detg: qHTS Inhibitors of AmpC Beta-Lactamase (assay without detergent). P00811. AmpC nitrocefin hydrolysis, absorbance 480 nm, 0.0001% Triton. Potency, µM (top dose mostly 57.1 µM), without a hit: at the top dose activity change, negative = inhibition, most hits filed as inhibitors. 330,000 compounds, 0.52% hits;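 further: plate controls were no compound for no effect and no enzyme for full effect; nearly all actives have a fitted effect of over 20% in size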
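20 mM phosphate pH 7.0 + 0.01% (detergent screen) or 0.0001% Triton X-100; 5.3 nM AmpC reagent; cpd preinc 15 min RT; nitrocefin (800 uM stock) to start; A480 q20 s × 4 min; Activity was normalised to no-enzyme and no-compound control wells.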
Giardia FBPA inh: qHTS Assay for Inhibitors of Fructose-1,6-bisphosphate Aldolase from Giardia Lamblia | 290,000 compounds, 0.71% hits | purified Giardia FBPA | Potency, µM (doses to about 59.6 µM), for the others: at the highest dose activity, negative = inhibition, actives largely listed as inhibitors | A8B2U2; further: nearly all actives have a fitted effect of over 55% in size
Target sequence (A8B2U2 whole entry, looked up): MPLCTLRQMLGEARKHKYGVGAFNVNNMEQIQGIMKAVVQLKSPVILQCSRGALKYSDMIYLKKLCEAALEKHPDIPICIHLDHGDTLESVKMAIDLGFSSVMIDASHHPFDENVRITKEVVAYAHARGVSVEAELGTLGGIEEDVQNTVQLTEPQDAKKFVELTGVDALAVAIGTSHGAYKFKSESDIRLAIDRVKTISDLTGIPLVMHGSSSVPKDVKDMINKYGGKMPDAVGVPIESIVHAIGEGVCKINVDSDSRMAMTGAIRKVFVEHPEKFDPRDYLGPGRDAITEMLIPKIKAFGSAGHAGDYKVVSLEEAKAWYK
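Giardia FBPA (40 nM reagent) was preincubated 10 min at RT with compound (up to 57.5 uM final), then substrate plus GAPDH/TPI/NAD/arsenate coupling system with diaphorase/resazurin was added; resorufin fluorescence (525/598 nm) was read after 20 min.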
AmpC detergent: qHTS Inhibitors of AmpC Beta-Lactamase (assay with detergent); AmpC hydrolysis of nitrocefin, absorbance 480 nm, 0.01% Triton; Potency, µM (top dose mostly 114 µM), inactives show at the top dose activity change, negative = inhibition, usual class: inhibitors; 370,000 compounds, 0.041% hits;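 further: 0% = no-compound wells and -100% = no-enzyme wells; nearly all actives have a fitted effect of over 25% in size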
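AmpC (5.3 nM in the dispensed reagent) in 20 mM phosphate pH 7.0 with 0.01% (detergent screen) or 0.0001% Triton X-100 was preincubated with compounds for 15 min at room temperature. Nitrocefin was then added from an 800 uM solution, and hydrolysis was followed at 480 nm.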
Sm TGR inh: qHTS Assay for the Inhibitors of Schistosoma Mansoni Peroxiredoxins | Potency, µM (top dose mostly 114 µM), for the others: at the highest dose activity change, negative = inhibition, actives largely listed as inhibitors | 360,000 compounds, 3% hits | purified TGR, DTNB reduction, TNB absorbance 405 nm | AID 485364, 2010; further: nearly all actives have a fitted effect of over 60% in size
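TGR 20 nM + NADPH 100 uM (dispensed conc.), cpd preinc 15 min RT; start with NADPH (500 uM addition) then DTNB (15 mM addition). Kinetic TNB absorbance, 405 nm filter. Four-parameter Hill fit across titration.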
The depositor's hits bear a star. Unless noted, the call rests on the fitted dose curve; in most records, active means well fitted curve in the direction sought with a large enough effect; inconclusive means small, poorly fitted or top-dose-only effect, or another doubt; inactive means no such curve, though single readings can be large; an effect the other way counts as inactive or inconclusive. Unless noted, on the % scale 0 is the no-effect control and ±100 the full control effect; potency means the concentration at half of the fitted maximal effect.

What do the screens show for `NC(=O)/C=C/C(=O)Nc1ccc(Cl)cc1`?
RE007 growth inh: 11.2µM*; AmpC inh no detg: -13.1%; Giardia FBPA inh: 3.7%; AmpC detergent: -0.4%; Sm TGR inh: 3.55µM*

Results for CCOC(=O)CCCCC(=O)c1[nH]c(=O)[nH]c1C[n+]1ccc(C)cc1 ?
RE007 growth inh: -2.2%; AmpC inh no detg: -17.9%; Giardia FBPA inh: -15.2%; AmpC detergent: 2.6%; Sm TGR inh: 35.5µM*

How did CC(C)C1=CC2=CCC3[C@@](C)(CCC[C@@]3(C)C(=O)O)C2CC1 (some centres undefined) do in these assays?
Giardia FBPA inh: 0.8%

What do the screens show for `COc1cccc(Nc2nc3ccccc3n3cnnc23)c1`?
RE007 growth inh: -0.4%; AmpC inh no detg: 58.4%; Giardia FBPA inh: 1.2%; AmpC detergent: inconclusive; Sm TGR inh: 35.2%

How did Cc1ccc(NC(=O)COC(=O)c2ccc(Cl)cc2)cc1S(=O)(=O)N(C)C do in these assays?
RE007 growth inh: -6.7%; AmpC inh no detg: -29.2%; Giardia FBPA inh: -1.3%; AmpC detergent: 5.9%; Sm TGR inh: 0.8%

What do the screens show for `CCOC(=O)c1ccc(NC(=O)CS(=O)(=O)Cc2nc(-c3ccc(C)cc3)oc2C)cc1`?
AmpC detergent: -4.0%; Sm TGR inh: -28.9%

Results for Cc1cccnc1Sc1c([N+](=O)[O-])ncn1C ?
RE007 growth inh: -8.1%; AmpC inh no detg: -4.0%; Giardia FBPA inh: -7.3%; AmpC detergent: -13.1%; Sm TGR inh: 0.0%

How did c1ccc(-c2cc(-c3nn4c(-c5ccco5)nnc4s3)c3ccccc3n2)cc1 do in these assays?
RE007 growth inh: 0.7%; AmpC inh no detg: -47.3%; Giardia FBPA inh: 6.1%; AmpC detergent: inconclusive; Sm TGR inh: 20µM*

What do the screens show for `Cc1ccc(S(=O)(=O)N(CC(=O)NCc2ccco2)C2CCCCC2)cc1`?
RE007 growth inh: -7.1%; AmpC inh no detg: -15.7%; Giardia FBPA inh: -7.0%; AmpC detergent: -9.3%; Sm TGR inh: 44.7µM*

What do the screens show for `COc1ccc(OC)c2[nH]c(=O)c(CCNC(=O)C(C)C)cc12`?
RE007 growth inh: 2.8%; AmpC inh no detg: 10µM*; Giardia FBPA inh: -29.8%; AmpC detergent: inconclusive; Sm TGR inh: 0.2%

What do the screens show for `O=C1NN(c2ccccc2)C(=O)/C1=C\c1coc2ccc(O)cc2c1=O`?
RE007 growth inh: 6.2%; AmpC inh no detg: -36.5%; Giardia FBPA inh: 5.9%; AmpC detergent: inconclusive; Sm TGR inh: 15.8µM*

How did CCCCNc1c(-c2ccc(-c3cccc(Cl)c3)cc2)nc2ccc(Cl)cn12 do in these assays?
RE007 growth inh: -16.4%; AmpC inh no detg: -9.2%

Results for O=C(Nc1ccc(C(O)c2ccccc2)cc1)[C@H]1C[C@H](O)[C@@H](CO)O1 (some centres undefined) ?
RE007 growth inh: 1.4%

What do the screens show for `CCOc1ccc(CNC(=O)CCC(=O)n2nc(C)c3ccccc32)cc1`?
RE007 growth inh: -22.0%; AmpC inh no detg: 2.0%; AmpC detergent: 4.6%; Sm TGR inh: -21.0%

What do the screens show for `Cc1ccc2c(c1)C(=C(C#N)C#N)C(=O)N2CCN1CCOCC1`?
RE007 growth inh: -9.0%; AmpC inh no detg: 13.9%; Giardia FBPA inh: 3.15µM*; AmpC detergent: -4.0%; Sm TGR inh: 3.16µM*

How did COc1ccccc1CNC(=O)CCCNC(=O)c1ccc(Cl)cc1 do in these assays?
RE007 growth inh: 12.1%; AmpC inh no detg: 26.6%; Giardia FBPA inh: 0.5%; AmpC detergent: 4.2%; Sm TGR inh: 4.5%

Results for CCOC(=O)N1CCN(C(=O)Nc2sc3nc4n(c(=O)c3c2C)CCC(C)CC4)CC1 (centres undefined) ?
RE007 growth inh: 0.0%; AmpC inh no detg: 58.6%; Giardia FBPA inh: -0.1%; AmpC detergent: -13.7%; Sm TGR inh: 2.82µM*
